Compounds without any hit were thinned out: in the full panel of roughly 83,000, 20% have a hit.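 Testing used 96-well plates and a 48-hour single-concentration exposure. Example: -40 means 40% of the starting cells died.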 Values without a mark were called inactive. The source made the active and inactive calls. How the source made its calls: active means growth percent below 10; inactive means the rest.
Test system: CCRF-CEM leukemia
Assay: NCI-60 one-dose screen, 48 h (100 = growth as untreated, 0 = no growth, -100 = all killed)
Conditions: 10 µM unless noted

Row | SMILES | growth
1 | NC(=O)N1CCOCC1 | 88.9%
2 | N#Cc1ccc(OC(=O)Nc2c(Cl)cc(Cl)cc2Cl)cc1 | 99.3%
3 | CCOC(=O)/C(C)=C\c1ccc(OC)c(OC)c1 | 88.8%
4 | O=S(Cc1ccccc1)/C(=C/NC(=S)Nc1ccccc1)c1ccccc1 (centres undefined) | 102%
5 | C/C(=N\O)c1ccccn1 | 96.5%
6 | CC(C)NC(=O)OCc1c(COC(=O)NC(C)C)c(-c2ccc(Cl)cc2)n2c1CCC2 | 51.5%
7 | CC(=O)NNC(=S)/N=C\C(C(=O)c1ccccc1)=C(/O)c1ccccc1 | 102%
8 | C=CCS(C)(=O)=O | 110%
9 | O=C(NCc1ccccc1)c1cccc([N+](=O)[O-])c1 | 90.9%
10 | c1ccc(-c2ccc3ccccc3c2)cc1 | 99.6%
11 | Cc1ccccc1NC(=O)Oc1ccc(Cl)cc1C(=O)c1ccccc1 | 96.5%
12 | CCC(C)c1c(N)n(S(=O)(=O)c2ccc(C)cc2)oc1=O (centres undefined) | 112%
13 | O=Cc1c(O)c2ccccc2[nH]c1=O | 108%
14 | COC(=O)c1ccccc1C(=O)c1c(C)cc(C)cc1C | 99.2%
15 | N=C(N)c1nn(C2OC(CO)C(O)C2O)c2nc[nH]c(=O)c12 (centres undefined) | -0.754% (active)
16 | COc1cccc(C(=O)O)c1OC | 107%
17 | O=C(O)c1cc(I)ccc1O | 99.3%
18 | CC(=O)NNC(=S)N/C=C/c1c(C)ccc([N+](=O)[O-])c1[N+](=O)[O-] | 99.9%
19 | NNc1ncnc2c1ncn2C1OC(CO)C(O)C1O (centres undefined) | 72%
